Screens: PubChem, National Center for Advancing Translational Sciences (NCATS)
AMA1-RON2 inh = qHTS for Inhibitors of AMA1-RON; Towards Development of Antimalarial Drug Lead: Primary Screen; AlphaScreen AMA1-biotinylated RON2 peptide binding; Potency, µM (titrated, usually from 58.2 µM), inactives show top-dose activity change, negative = inhibition, most hits filed as inhibitors; 360,000 tested, 0.2% active; AID 720542, 2013;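 further: 0% = vehicle wells and -100% = peptide control; nearly all actives have a fitted effect of over 45% in size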
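AMA1 (3D7) with his tag at 25 nM final met compounds first, then biotinylated RON2 peptide at 25 nM; detection used donor plus acceptor beads, 10 µg/mL apiece, read by AlphaScreen after 30 min at room temperature.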
Pf growth 96h = Primary qHTS for delayed death inhibitors of the malarial parasite plastid, 96 hour incubation; 320,000 tested, 6.9% active; Potency, µM (top dose mostly 28.7 µM), inactives show at the top dose activity change, negative = inhibition, actives largely listed as inhibitors; P. falciparum luciferase reporter growth, 96 h; further: on the % scale 0 is the no-effect control and ±100 the full control effect
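Readout is luminescence from an integrated firefly luciferase in P. falciparum. Red cells, 2% hematocrit and 0.05% parasitemia final, were cultured with compound through two parasite generations (96 hours) at 37 C, 5% CO2.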
SARS PLpro yeast = qHTS of Yeast-based Assay for SARS-CoV PLP; S. cerevisiae expressing SARS-CoV PLpro, growth rescue; Potency, µM (highest dose often 32.9 µM), for inactives: top-dose activity, positive = growth rescue, most hits filed as activators; 330,000 tested, 0.19% active; AID 485353, 2010; calls by dose curve; further: 0% is about no effect; nearly all actives have a fitted effect of over 55% in size
Pf growth 48h = Primary qHTS for delayed death inhibitors of the malarial parasite plastid, 48 hour incubation; P. falciparum luciferase growth in erythrocytes, 48 h; Potency, µM (titrated, usually from 28.7 µM), without a hit: at the highest dose activity change, negative = inhibition, usual class: inhibitors; 310,000 tested, 5.9% active; AID 504832, 2011; further: on the % scale 0 is the no-effect control and ±100 the full control effect
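Luminescence readout; reporter = integrated firefly luciferase in P. falciparum. RBC culture at 2% hematocrit, 0.1% parasitemia final, 37 C/5% CO2; decreased signal taken as growth inhibition.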
* marks the source's active call; other numbers are inactive results. Most compounds without a hit are left out; they make up all but 9.4% or so of the library. Unless noted, the call rests on the fitted dose curve; in most records, active means well fitted curve in the direction sought with a large enough effect; inconclusive means small, poorly fitted or top-dose-only effect, or another doubt; inactive means no such curve, though single readings can be large; an effect the other way counts as inactive or inconclusive. Potency means the concentration at half of the fitted maximal effect.

How did c1ccc2[nH]c(SCC3CCCCO3)nc2c1 (stereo not given) do in these assays?
AMA1-RON2 inh: -2%; Pf growth 96h: inactive; SARS PLpro yeast: -2%; Pf growth 48h: inactive

What do the screens show for `Cc1ccc(C(=O)Cn2c(=N)n(CCN3CCOCC3)c3ccccc32)cc1`?
AMA1-RON2 inh: 31%; Pf growth 96h: inconclusive; SARS PLpro yeast: -1%; Pf growth 48h: 9.3µM*

Results for CN(C)/C=C/C(=O)/C=C/c1ccc(Cl)cc1Cl ?
AMA1-RON2 inh: 2%; Pf growth 96h: 53%; SARS PLpro yeast: 0%; Pf growth 48h: 358%

Results for C=C1c2cc3c(cc2NC(=S)N1Cc1ccccc1)OCO3 ?
AMA1-RON2 inh: 42%; Pf growth 96h: inconclusive; SARS PLpro yeast: -1%; Pf growth 48h: 12µM*

Results for CCO[C@@H]1OC(C(=O)N2CCN(Cc3ccccc3)CC2)=C[C@H](C2CC2)[C@H]1CCCO ?
AMA1-RON2 inh: 0%; Pf growth 96h: inconclusive; SARS PLpro yeast: 0%; Pf growth 48h: inconclusive

Results for CCCCCCCN1C2=NCCCN2c2ccccc21 ?
AMA1-RON2 inh: -5%; Pf growth 96h: -4%; SARS PLpro yeast: -3%; Pf growth 48h: 2.9µM*

How did CCc1ccc(Nc2n[n+](-c3ccccc3)c(-c3ccc(OC)c(Br)c3)s2)cc1 do in these assays?
AMA1-RON2 inh: 42%; Pf growth 96h: 4.7µM*; SARS PLpro yeast: -8%; Pf growth 48h: 1%

How did Cc1ccc(N(C(=O)CCC(=O)Nc2cc(C)on2)C(C(=O)NC2CCCC2)c2cccs2)cc1 (stereo not given) do in these assays?
AMA1-RON2 inh: 12%; SARS PLpro yeast: -6%; Pf growth 48h: 12µM*

Results for Cc1noc(N)c1C(=O)Nc1ccc(F)cc1 ?
AMA1-RON2 inh: 3%; Pf growth 96h: 2.1µM*; SARS PLpro yeast: 5%; Pf growth 48h: -9%

Results for COc1ccc(NC2(c3ccccc3)OC(=O)c3ccccc32)cc1 (stereo not given) ?
AMA1-RON2 inh: 1%; Pf growth 96h: 51%; SARS PLpro yeast: -3%; Pf growth 48h: 16%

What do the screens show for `COc1ccc(CCn2c(N)c(C(=O)NCc3ccco3)c3nc4ccccc4nc32)cc1OC`?
AMA1-RON2 inh: 50%; Pf growth 96h: 18%; SARS PLpro yeast: 1%; Pf growth 48h: 5.2µM*

How did COc1ccc(C)cc1S(=O)(=O)N(CC(=O)Nc1cccc([N+](=O)[O-])c1)c1cc(C)cc(C)c1 do in these assays?
AMA1-RON2 inh: 14%; Pf growth 96h: inconclusive; SARS PLpro yeast: 4%; Pf growth 48h: inconclusive

Results for O=C(Nc1ccc2nc3n(c(=O)c2c1)CCCCC3)C(=O)N1CCN(c2ccccc2)CC1 ?
AMA1-RON2 inh: 11%; Pf growth 96h: inconclusive; SARS PLpro yeast: 1%; Pf growth 48h: 1.3µM*

What do the screens show for `Fc1ccc(/C=N/Nc2nnnn2-c2ccccc2)cc1`?
AMA1-RON2 inh: -3%; Pf growth 96h: 8.3µM*; SARS PLpro yeast: 0%; Pf growth 48h: 5%

How did CCc1n[nH]c(=S)n1/N=C/c1ccc(N(C)c2ccccc2)cc1 do in these assays?
AMA1-RON2 inh: 81%; Pf growth 96h: inconclusive; SARS PLpro yeast: 9%; Pf growth 48h: 10µM*

What do the screens show for `COc1ccc(S(=O)(=O)N2CCCCC2)cc1NC(=O)CN(Cc1ccco1)Cc1ccco1`?
AMA1-RON2 inh: -6%; Pf growth 96h: inconclusive; SARS PLpro yeast: -4%; Pf growth 48h: 12µM*

What do the screens show for `COC(=O)c1cccc(NC(N)=S)c1`?
AMA1-RON2 inh: 11%; Pf growth 96h: -7%; SARS PLpro yeast: -1%; Pf growth 48h: 0%

How did COc1ccc(C)cc1NC(=O)n1ncc2cc(Cl)ccc21 do in these assays?
AMA1-RON2 inh: 1%; Pf growth 96h: 3.3µM*; SARS PLpro yeast: 0%; Pf growth 48h: 11%

What do the screens show for `Nc1ccc(S(=O)(=O)NNC(=O)C(=O)NNc2ccccc2)cc1`?
AMA1-RON2 inh: 35%; Pf growth 96h: 9%; SARS PLpro yeast: -6%; Pf growth 48h: 12%

How did COc1cccc(C2CC(c3cccs3)=NN2C(=O)c2ccco2)c1O (stereo not given) do in these assays?
AMA1-RON2 inh: -8%; Pf growth 96h: inconclusive; SARS PLpro yeast: -5%; Pf growth 48h: inconclusive

How did Cc1ccc(N(C)C2=NC(=O)CS2)cc1Cl do in these assays?
AMA1-RON2 inh: 8%; Pf growth 96h: inconclusive; SARS PLpro yeast: 6%; Pf growth 48h: 2.1µM*

How did COc1cccc(N2C(=O)Nc3ccc(Br)cc3C2(O)C(=O)NCCCN(C)C)c1 (stereo not given) do in these assays?
AMA1-RON2 inh: -2%; Pf growth 96h: inconclusive; SARS PLpro yeast: -1%; Pf growth 48h: 4%

How did CCOC(=O)C1(N(CC)CC)Sc2cc(C)ccc2NC1=O (stereo not given) do in these assays?
AMA1-RON2 inh: 0%; Pf growth 96h: 5.9µM*; SARS PLpro yeast: -11%; Pf growth 48h: inconclusive

How did COc1ccc(C(=O)Nc2ccc(Cl)c(S(=O)(=O)N3CCOCC3)c2)cc1 do in these assays?
AMA1-RON2 inh: 0%; SARS PLpro yeast: 1%

Results for Cc1ccc(CN(C(=O)c2ccco2)C(C(=O)NC2CCCC2)c2ccc(N3CCOCC3)cc2)cc1 (stereo not given) ?
AMA1-RON2 inh: -3%; Pf growth 96h: -18%; SARS PLpro yeast: -22%; Pf growth 48h: 10µM*

Results for Cc1ccccc1-c1nnc(CS(=O)(=O)c2ccccc2)o1 ?
AMA1-RON2 inh: 15%; Pf growth 96h: inconclusive; SARS PLpro yeast: 2%; Pf growth 48h: 185%

How did CCCCn1c(=O)c(C(=O)Nc2cccc(C)c2)c(O)c2ccccc21 do in these assays?
AMA1-RON2 inh: 22%; Pf growth 96h: -7%; SARS PLpro yeast: -2%; Pf growth 48h: inconclusive

How did Cc1ccc(SCC(=O)NCCCc2ccccc2)cc1 do in these assays?
AMA1-RON2 inh: 35%; Pf growth 96h: 0%; SARS PLpro yeast: 0%; Pf growth 48h: 14%

Results for CCN(CC)CCOC(=O)c1cc(Cl)c(N)cc1OC ?
AMA1-RON2 inh: 10%; Pf growth 96h: 68%; Pf growth 48h: 33%

How did COc1ccc(/C=N/n2c(=O)[nH]c3c([nH]c4ccc(F)cc43)c2=O)cc1CN1CCCCC1 do in these assays?
AMA1-RON2 inh: -3%; Pf growth 96h: 18%; SARS PLpro yeast: 0%; Pf growth 48h: 0%

What do the screens show for `CCN(CC)P(=O)(Nc1cccc(C(F)(F)F)c1)c1ccc(N(C)C)cc1NC(=O)c1ccco1` (stereo not given)?
AMA1-RON2 inh: inconclusive; Pf growth 96h: 1.9µM*; SARS PLpro yeast: 3%; Pf growth 48h: 2.1µM*

What do the screens show for `CCCCN1C2=NCCCN2c2ccccc21`?
AMA1-RON2 inh: 0%; Pf growth 96h: 10µM*; SARS PLpro yeast: 0%; Pf growth 48h: inconclusive

What do the screens show for `CC(C)(C#N)C(C)(C)c1nn[nH]n1`?
AMA1-RON2 inh: -2%; Pf growth 96h: 11%; SARS PLpro yeast: 5%; Pf growth 48h: 11%

How did CCn1c(N)c(C(=O)NCCOC)sc1=S do in these assays?
AMA1-RON2 inh: 0%; Pf growth 96h: -4%; SARS PLpro yeast: 7%

Results for CCN(c1ccccc1)S(=O)(=O)c1ccc(Cl)c(NC(=O)CN2CCCCCC2)c1 ?
AMA1-RON2 inh: -19%; Pf growth 96h: inconclusive; SARS PLpro yeast: 0%; Pf growth 48h: 5.9µM*
